Only some compounds are listed: those with a hit (about 9.2% of all), similar ones and a draw of the others.
ELG1 DNA repair – inhibitors of ELG1-dependent DNA repair in HEK293T cells | Potency, µM (top dose mostly 46.1 µM), without a hit: at the top dose activity change, negative = inhibition, hits mostly inhibitors | HEK293T ELG1-luciferase reporter, luminescence, 16 h; DNA damage induced by 5-fluorouridine | hit rate 2.3% among 330,000; note: % is set by controls: 0 for no effect and ±100 for the full control effect; nearly all actives have a fitted effect of over 55% in size
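Quantitative HTS, concentration-response format. 2,000 cells/well co-treated with 5-fluorouridine and compound, 16 hr in 5% CO2 at 37 °C; ONE-Glo luminescence read after 30 min.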
Rab9 promoter act – Rab9 promoter activation | hit rate 2.8% among 320,000 | Potency, µM (series often up to 9.22 µM), for the others: top-dose activation, negative = inhibition, hits mostly activators | Huh7 Rab9 promoter-luciferase reporter, luminescence, 24 h; note: % of control where 0% means no effect; nearly all actives have a fitted effect of over 60% in size
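Luminescence from Amplite-detected luciferase (10 minutes, ambient) reports Rab9 promoter activation. Before that, stable Rab9-luciferase Huh7 cells (1500/well, reduced-serum OP-MEM I plus 10% FBS) were exposed to compound for 24 hours at 37C.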
ELG1 genotox – induces genotoxicity in HEK293T cells with luciferase-tagged ELG1; HEK293T ELG1-luciferase reporter, luminescence, 16 h; Potency, µM (titrated, usually from 46 µM), inactives show at the highest dose activity change, positive = activation, usual class: activators; hit rate 1.3% among 330,000; note: % of control where 0% means no effect; nearly all actives have a fitted effect of over 60% in size
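Step 1: seed 2,000 HEK293T ELG1-luciferase cells per well. Step 2: add compound or DMSO, incubate 16 hr at 37 °C. Step 3: ONE-Glo, 30 min at room temperature, read luminescence.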
SMN2 splice enh – enhancers of SMN2 splice variant expression; HEK293 SMN2-luciferase splicing reporter, luminescence, 30-36 h; Potency, µM (series often up to 46.1 µM), for the others: top-dose activity change, positive = activation, usual class: activators; hit rate 2.8% among 210,000; AID 1458; note: % of control where 0% means no effect; nearly all actives have a fitted effect of over 55% in size
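qHTS luciferase splicing reporter: luminescence rises when SMN2 exon 7 is included in transfected HEK293 cells. Compound exposure lasted 30-36 h at 37C, with 4.5 mM final sodium butyrate as control, followed by a ONE-Glo read.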
NPC1 promoter act – NPC1 promoter activation. Huh7 NPC1 promoter luciferase reporter, 24 h. Potency, µM (top dose mostly 9.22 µM), inactives show at the highest dose activation, usual class: activators. hit rate 2.4% among 320,000. AID 485313; note: % of control where 0% means no effect; nearly all actives have a fitted effect of over 60% in size
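Luminescence from an NPC1 promoter-driven luciferase reporter in stably transfected Huh7 cells was measured after 24 h compound treatment at 37 °C, followed by 10 min ambient incubation with luciferase detection reagent.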
FLuc counter – firefly luciferase modulation, counter-screen for miR-21 project; P08659; purified FLuc, Km substrates, luminescence inhibition; Potency, µM (highest dose often 57.5 µM), for inactives: top-dose activity change, negative = inhibition, most hits filed as inhibitors; hit rate 6.9% among 360,000;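 note: plate controls were vehicle for no effect and reference inhibitor for full effect; nearly all actives have a fitted effect of over 55% in size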
Target sequence (P08659 whole entry, looked up): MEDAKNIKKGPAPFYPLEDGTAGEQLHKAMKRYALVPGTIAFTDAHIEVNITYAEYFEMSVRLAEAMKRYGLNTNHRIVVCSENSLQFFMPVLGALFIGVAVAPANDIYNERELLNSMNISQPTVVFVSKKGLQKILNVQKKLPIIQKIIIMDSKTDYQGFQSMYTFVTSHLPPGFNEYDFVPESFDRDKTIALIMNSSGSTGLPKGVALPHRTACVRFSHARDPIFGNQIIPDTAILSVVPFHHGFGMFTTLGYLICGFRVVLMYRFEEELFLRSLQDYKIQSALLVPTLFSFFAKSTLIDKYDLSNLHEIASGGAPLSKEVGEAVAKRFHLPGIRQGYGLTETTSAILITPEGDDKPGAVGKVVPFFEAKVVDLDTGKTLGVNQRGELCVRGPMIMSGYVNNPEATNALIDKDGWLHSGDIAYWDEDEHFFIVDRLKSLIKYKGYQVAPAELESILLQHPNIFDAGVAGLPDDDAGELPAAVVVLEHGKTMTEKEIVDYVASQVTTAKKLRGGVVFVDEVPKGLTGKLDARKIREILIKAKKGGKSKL
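Purified P. pyralis luciferase, 10 nM final, with Km-level 10 uM D-luciferin and 10 uM ATP in 50 mM Tris acetate pH 7.5, 10 mM Mg acetate, 0.01% Tween-20, 0.05% BSA; 6-point qHTS titration about 60 µM downward; luminescence read.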
* = called active by the depositor; ? = inconclusive; nt = not tested or not shown; [ ] = remark or other dose. Calls come from the whole dose curve; as a rule, active = well fitted curve in the direction sought with a large enough effect; inconclusive = small, poorly fitted or top-dose-only effect, or another doubt; inactive = no such curve, though single readings can be large; an effect the other way counts as inactive or inconclusive. Potency is the fitted concentration of half-maximal effect.

SMILES | ELG1 DNA repair | Rab9 promoter act | ELG1 genotox | SMN2 splice enh | NPC1 promoter act | FLuc counter
Cn1c(=NC(=O)COc2ccccc2)sc2cccc(F)c21 | ? | 1.78µM* | ? | nt | 3.55µM* | ?
COc1ccc(NC(=O)N2CCC3(CC2)CCN(C(=O)c2csnn2)CC3)cc1 | nt | nt | nt | -21.0% | nt | nt
Clc1ccc(CN2CCc3nc(Nc4ccc5c(c4)OCCO5)ncc3C2)cc1 | nt | nt | nt | nt | nt | -20.0%
CCCn1c(N)c(N(CCOC)C(=O)CSc2ccccc2)c(=O)[nH]c1=O | ? | -5.8% | 6.2% | nt | -1.0% | -3.1%
CC1=NN(c2ccccc2)C(=O)C1N=Nc1ccc(C)cc1 (stereo not drawn) | 6.7% | -2.5% | 0.6% | 21.4% | 1.2% | -17.0%
O=C(Nc1ccc(N2CCCC2)cc1)c1ccccc1F | ? | 0.501µM* | ? | 2.82µM* | 0.501µM* | 2.13µM*
Cc1ccc(/C=C/C(=O)c2c(C)cc(C)[nH]c2=O)cc1 | 20.6µM* | -8.6% | 0.0% | -43.7% | 1.3% | -2.6%
COc1ccc(/C=N/Nc2ccc([N+](=O)[O-])cc2)cc1O | ? | ? | 11.6µM* | nt | 18.1% | 7.57µM*
CC(C)(C)c1ccc(OCc2ccc(C(=O)NN)o2)cc1 | ? | 0.794µM* | ? | nt | 0.398µM* | 15.1µM*
CC(=O)Nc1ccc(S(=O)(=O)N2CCN=C2SCc2ccc(F)cc2)cc1 | 2.91µM* | -12.9% | -2.6% | nt | -1.3% | -3.8%
Cc1ccc(NC(=O)COC(=O)Cc2ccc(Br)cc2)cc1S(=O)(=O)N1CCOCC1 | 9.5% | nt | 3.2% | nt | nt | nt
COc1ccccc1CNC(=O)CCC1N=C2c3ccccc3N=C(SCc3ccc(C)cc3C)N2C1=O (stereo not drawn) | nt | nt | nt | 5.4% | nt | -2.0%
Nc1ccc(-c2nc3c(Cl)cc(N)cc3[nH]2)cc1 | -0.1% | -13.2% | -4.4% | -26.4% | -26.3% | 21.3µM*
On1c(-c2ccccc2)nc2ccc(Cl)cc21 | ? | ? | 7.6% | 12.6µM* | ? | 16.9µM*
COc1cc(C2=NOC(C(=O)N3CCCCCC3)C2)cc(OC)c1OC (stereo not drawn) | 7.31µM* | -5.2% | 1.0% | nt | 1.8% | 1.4%
CC1CCN(S(=O)(=O)c2ccc3c(c2)N(C)C(=O)CC(=O)N3C)CC1 | 0.9% | -3.0% | 6.5% | nt | -3.5% | 2.5%
CCN(CC)c1ccc(/C=N/NC(=O)c2ccc([N+](=O)[O-])cc2)cc1 | -7.5% | 3.1% | 6.3% | nt | -3.4% | 8.0%
Cc1oc2ncn(C)c(=O)c2c1C(=O)N1CCN(c2cccc(C(F)(F)F)c2)CC1 | nt | nt | nt | nt | nt | -7.5%
Cc1cccc(N(C)S(=O)(=O)c2nnc(NC(=O)C(C)(C)C)s2)c1 | nt | nt | nt | nt | nt | -2.3%
COC(=O)c1ccccc1NC(=S)N(Cc1ccc2c(c1)OCO2)Cc1cc2cc(OC)ccc2[nH]c1=O | 10.3µM* | -1.6% | -7.0% | -23.1% | -5.5% | 2.3%
CCOC(=O)NC(=O)COC(=O)CCCSc1nc2ccccc2s1 | 1.0% | -3.7% | 1.6% | -6.5% | -3.8% | ?
COc1ccc2[nH]c3c(c2c1)CC(C)NC3=O (stereo not drawn) | ? | 4.6% | -10.9% | nt | 24.1% | -4.6%
CCOc1ccc2oc(=O)cc(CN3CCN(c4ccc(OC)cc4)CC3)c2c1 | nt | nt | nt | -0.4% | nt | -0.4%
O=c1[nH]ncc2ccccc12 | nt | nt | nt | 4.2% | nt | nt
Cc1cc(NC(=O)c2noc3c2CCCCC3)nn1Cc1ccc(Cl)cc1 | 1.5% | -3.4% | 0.0% | -34.5% | -3.8% | 13.5µM*
SMILES | ELG1 DNA repair | Rab9 promoter act | ELG1 genotox | SMN2 splice enh | NPC1 promoter act | FLuc counter
Cc1ccc(S(=O)(=O)Nc2nc3ccccc3nc2Nc2cccc(S(=O)(=O)N3CCCC3)c2)cc1 | 20.6µM* | -12.4% | -20.0% | -63.1% | -8.0% | ?
Cc1ccccc1C(=O)N1CCN(CCNC(=O)C(=O)Nc2ccc(Br)cc2)CC1 | 20.6µM* | -4.3% | -16.7% | nt | -7.5% | -3.2%
CCCCNC(=S)N=Nc1c(O)n(Cc2ccccc2)c2ccccc12 | -2.5% | -0.9% | 2.9% | nt | -3.7% | 4.2%
N/C(=N\c1nc2ccccc2o1)NC(=O)c1ccccc1F | ? | 2.51µM* | ? | ? | 1.58µM* | 8.49µM*
CC(C)CNC(=S)N(Cc1ccco1)Cc1cc2cc3c(cc2[nH]c1=O)OCCO3 | 10.3µM* | -4.5% | -2.0% | -14.6% | -4.0% | -1.3%
COc1ccc(/C=C/c2nc3ccccc3n2Cc2ccccc2OC)cc1 | ? | ? | ? | 7.94µM* | 3.16µM* | 0.849µM*
Cc1ccc(C(=O)Nc2ccc3c(c2)OCO3)o1 | ? | 28.1%[1.84 µM] | 14.6µM* | 11.2µM* | 2.82µM* | 10.7µM*
COc1ccc(S(=O)(=O)c2cnc3ccc(OC)cc3c2N2CCC3(CC2)OCCO3)cc1 | 23.1µM* | -5.9% | -4.3% | -16.7% | 0.0% | 0.0%
C/C(=N\NC(=O)c1c[nH]c2ccccc12)c1ccc(C)o1 | ? | 24.1% | 16.7% | 3.0% | 10.3% | ?
CC(=O)c1ccc2c3c(cccc13)C(=O)N(CCc1ccccc1)C2=O | ? | 3.98µM* | -4.0% | nt | 3.98µM* | 10.7µM*
Cc1ccc(C(=O)OCC(=O)Nc2cc(C(C)(C)C)no2)c(C)c1 | -12.4% | -3.0% | -3.8% | nt | -1.7% | 9.8%
CCCc1ccccc1OCCNS(=O)(=O)c1cc2c(cc1C)OCC(=O)N2 | -1.7% | -7.0% | -9.8% | nt | 1.2% | -2.4%
Cc1ccc(Nc2ncc3c(n2)CC(C)(C)CC3=O)cc1 | ? | 1.58µM* | ? | 11.2µM* | 2.24µM* | 12µM*
CCOc1ccc(-c2nc(CSCC(=O)NC3CC3)c(C)o2)cc1 | 13.8% | -23.7% | -0.2% | nt | 1.0% | ?
O=C(N/N=C/C=C/c1ccccc1)c1ccccc1Br | ? | -2.1% | -3.0% | 22.4% | 4.0% | ?
CC(C)(C)c1ccc(/C=N/OCC(=O)NCc2ccccc2)cc1 | ? | -8.7% | -1.1% | -14.5% | 0.0% | 16.9µM*
O=C(Nc1ccon1)Nc1cc(Cl)ccc1Cl | -3.4% | 7.1% | 0.7% | nt | 1.1% | 1.5%
NC(=S)N=Nc1ccc(NN=C(N)N)cc1 | -1.6% | 3.6% | -4.8% | nt | -1.5% | 21.3µM*
COc1ccc2nc(Nc3ccccc3)sc2c1 | ? | 1.58µM* | 22.3% | 11.2µM* | 3.55µM* | 1.51µM*
CCOc1ccc(NC(=O)c2cc3c(s2)-c2ccccc2OC3)cc1 | nt | nt | nt | -27.5% | nt | 3.0%
CCOC(=O)c1[nH]c(C)c(C(=O)Nc2ccc(F)cc2)c1C | ? | -4.8% | 21.0% | 5.9% | 0.6% | 2.9%
CC(C)C[C@@H](CC(=O)N[C@H](CC(=O)N[C@@H]1CCNC[C@H]1C(=O)N[C@H](CC(=O)N[C@@H](CCC(=O)O)CC(=O)O)Cc1c[nH]c2ccccc12)C(C)C)NC(=O)[C@@H]1CNCC[C@H]1N | nt | nt | nt | 1.9% | nt | nt
